Common to all, as to assay: NCI-60 one-dose screen, 48 h (100 = growth as untreated, 0 = no growth, -100 = all killed)
Common to all, as to conditions: 10 µM unless noted

Assay [1] deals with NCI-H23 lung.
For assay [2], the system named is NCI-H226 lung.
For assay [3], the system named is NCI-H322M lung.
Assay [4] relates to HOP-62 NSCLC.
Assay [5] relates to NCI-H460 lung.
Assay [6] relates to HOP-92 NSCLC.
For assay [7], the system named is NCI-H522 lung.
In assay [8] the test system is 786-0 renal.
Assay [9] has as its system COLO 205 colon.
Assay [10] deals with DU-145 prostate.
Assay [11] relates to K-562 leukemia.
Assay [12] deals with MALME-3M melanoma.
For assay [13], the system named is MDA-MB-231 breast.
The test system of assay [14] is RXF 393 renal.
Assay [15] relates to SF-268 CNS.
Assay [16] concerns SF-295 CNS.
For assay [17], the system named is SF-539 CNS.
For assay [18], the system named is UACC-257 melanoma.
Assay [19] concerns M14 melanoma.

About 83,000 compounds went through this panel and 20% of them were active in at least one assay; those are over-represented in the sample as a whole.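 Treatment: one concentration, 48 hours, 96-well format. Scoring: percent growth, with anything below 10 considered active.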 Values without a mark were called inactive. Calls of active or inactive are those of the source.

For eight compounds, growth results are on record in PubChem BioAssay (NCI).

In the case of `O=c1ccc(-c2nc(N3CCOCC3)c3ccccc3n2)c[nH]1`, the growth is 93.9% in [1]; 91.7% in assay [2]; 92.3% in assay [3]; 99.6% in assay [4]; 103% in assay [5]; 103% in [6]. In addition, the growth in [7] is 98.9%; in assay [8], 97.1%; in [9], 106%; in assay [10] it was 93.6%; in assay [11], 116%; in [12], 99.4%. Also, the growth is 88.4% in assay [13]; 103% in [14]; 88.1% in [15]; 90.5% in assay [16]; 93.5% in assay [17]; 124% in assay [18]. In addition, in [19], the growth is 93.3%.
Turning to `CCOC(=O)c1cc(C(=O)c2ccc(OC)cc2)n2ccc(/C=C/c3cc[n+](CC(=O)c4ccc(OC)cc4)cc3)cc12`, the growth in assay [1] was 83.6%; in assay [2] it was 90.7%; in assay [3] it was 86.3%; in assay [4] it was 81.1%; in [5], 75.1%; in assay [6], 50.1%. Besides, the growth in assay [7] is 57.1%; in [9], 65.3%; in [10], 75%; in assay [11], -15.2% (active); in assay [12] it was 92.1%; in assay [13], 72.1%. Moreover, the growth in assay [14] is 99.9%; in assay [15], 94.5%; in assay [16], 104%; in [17], 92.9%; in assay [18], 111%; in [19] it was 75.4%.
Turning to `Fc1ccc(-c2cn3c(nc4ccccc43)c(-c3ccccc3)n2)cc1`, the growth in [1] was 88.5%; in [2], 97.5%; in assay [3], 109%; in assay [4], 107%; in assay [5] it was 98.2%; in assay [6], 68.7%. In addition, the growth in assay [7] is 64.7%; in assay [8] it was 83%; in [9], 116%; in assay [10], 106%; in assay [12], 107%; in [13] it was 89.3%. Moreover, the growth in [14] is 80.4%; in [15], 90.1%; in [16], 103%; in [17], 90.1%; in assay [18] it was 101%; in assay [19], 109%.
As to `CCCCC[n+]1ccc(SCC(=O)N(C)c2ccc(Oc3ccccc3)cc2)c2ccccc21`, the growth in assay [1] is 90.3%; in assay [2], 106%; in assay [3], 107%; in assay [4], 115%; in [5] it was 107%; in [6], 99.9%. Besides, the growth is 63.3% in [7]; 102% in assay [8]; 20.9% in [9]; 112% in [10]; 25.4% in [11]; 84.8% in assay [12]. In addition, the growth in [13] is 110%; in [14], 115%; in assay [15], 116%; in assay [16], 91.4%; in assay [17] it was 107%; in assay [18], 96.2%. Moreover, the growth in assay [19] is 102%.
For `O=[N+]([O-])c1cc(Br)c2cccc3c2c1CC3`, the growth is 106% in [1]; 103% in assay [2]; 106% in assay [3]; 118% in assay [4]; 106% in assay [5]; 97.1% in [6]. The growth was 108% in [7]; 96.5% in assay [8]; 118% in [9]; 112% in [10]; 100% in [11]; 120% in assay [12]. Besides, the growth in assay [13] was 87.1%; in [14], 110%; in assay [15], 109%; in assay [16], 116%; in assay [17], 103%; in assay [18], 106%. For the same compound, in assay [19], the growth was 104%.
For `O=C(c1nc2ccccc2[nH]1)C1C(c2ccc(Br)cc2)C2CC3CCCC[C@H]3N2[C@@]12C(=O)Nc1cc(Cl)ccc12` (stereo partly drawn), the growth was 54.5% in [1]; 51.8% in assay [2]; 56.1% in assay [3]; 62.4% in assay [4]; 16.8% in [5]; 52.1% in assay [6]. Moreover, the growth in assay [7] is 59.1%; in [8], 42%; in assay [9] it was 21.8%; in [10], 52%; in assay [11], 25.3%; in assay [12] it was 32%. Also, the growth in assay [13] was 41.6%; in assay [14], 34%; in assay [15], 42%; in assay [16], 31.6%; in [17], 56%; in assay [18] it was 43.2%. Also, the growth in assay [19] was 26.9%.
Take `COc1cc2c3c(c4c5ccccc5[nH]c4c2c(OC)c1OC)C(=O)N(CCN1CCOCC1)C3=O`: the growth is 63% in assay [1]; 69.8% in assay [2]; 68.2% in [3]; 59.9% in [4]; 18.6% in assay [5]; 75.4% in assay [6]. In addition, the growth is 35.4% in [7]; 56.2% in assay [8]; 56.4% in [9]; 66% in [10]; 78.5% in [12]; 72.4% in [13]. The growth was 48.8% in assay [14]; 47.7% in [15]; 36.5% in assay [16]; 63.7% in assay [17]; 70.4% in assay [18]; 76% in [19].
As for `O=C(Cn1c[n+](CC(=O)c2ccc([N+](=O)[O-])cc2)c2ccccc21)Nc1cccc2cccnc12`, the growth in assay [1] is 50.9%; in [2], 80.7%; in [3], 96%; in assay [4], 95.5%; in assay [5] it was 77.7%; in [6], 28%. Also, the growth in [7] is 47.1%; in [9], 23.9%; in [10], 85.1%; in assay [11], 38.2%; in assay [12], 81.4%; in assay [13] it was 50.5%. Further, the growth in [14] was 97.6%; in [15], 65.1%; in assay [16], 101%; in assay [17] it was 87.8%; in assay [18], 48.6%; in assay [19], 78.4%.
